Source: PubChem
Most compounds without a hit are left out; they make up all but 3.7% or so of the library.
ATXN2 expr inh: inhibitors of ATXN2 expression | HEK-293 ATXN2-luciferase reporter, luminescence, 24 h | Potency, µM (titrated, usually from 57 µM), hits mostly inhibitors | actives 0.72% (n = 360,000) | AID 1745845; also: nearly all actives have a fitted effect of over 55% in size
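ATXN2-luciferase reporter cells (luciferase flanked by upstream and downstream ATXN2 gene portions) were treated 24 h at 37 °C with compounds at up to 57 uM. SteadyGlo luminescence gave expression; GF-AFC fluorescence gave viability.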
GLP-1R agonist: GLP-1 receptor (human) agonism; HEK293 GLP-1R CRE-luciferase, luminescence, 4-6 h; cells express a hypersensitive GLP-1R form; P43220; Potency, µM (highest dose often 45.6 µM), actives largely listed as activators; actives 0.007% (n = 380,000)
Target sequence (P43220 whole entry, looked up): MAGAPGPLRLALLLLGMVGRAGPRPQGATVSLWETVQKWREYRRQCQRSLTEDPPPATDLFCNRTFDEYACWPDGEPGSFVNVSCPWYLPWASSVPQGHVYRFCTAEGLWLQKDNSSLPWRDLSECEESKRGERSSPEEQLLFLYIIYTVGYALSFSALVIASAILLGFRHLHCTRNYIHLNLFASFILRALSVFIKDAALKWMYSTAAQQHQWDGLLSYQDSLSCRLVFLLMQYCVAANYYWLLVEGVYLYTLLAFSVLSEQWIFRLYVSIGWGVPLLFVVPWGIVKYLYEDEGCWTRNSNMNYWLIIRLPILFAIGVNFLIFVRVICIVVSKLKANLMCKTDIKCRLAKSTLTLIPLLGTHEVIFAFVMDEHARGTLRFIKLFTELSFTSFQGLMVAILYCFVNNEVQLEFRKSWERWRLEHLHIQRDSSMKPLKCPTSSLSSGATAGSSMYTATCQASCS
HepG2 viability: HepG2 cytotoxicity, counter-screen for TGF-b inhibitors; HepG2 CAGA-GFP viability, ATP luminescence, 18 h; Potency, µM (doses to about 46.1 µM), hits mostly cytotoxic; actives 0.76% (n = 410,000); AID 588856
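HepG2 CAGA-GFP cells (1000/well, DMEM with 1% FBS) received compound, then TGF-beta at 500 pg/mL final, and were incubated 18 hours at 37 degrees C. Viability was read by CellTiter-Glo luminescence. Media-only wells were set as complete cell-killing and DMSO as no toxicity.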
GLP-1R inv ag: GLP-1 receptor (human) inverse agonism | P43220 | HEK293 GLP-1R CRE-luciferase, luminescence, 24 h; GLP-1R form is constitutively active | Potency, µM (series often up to 38.3 µM), actives largely listed as inhibitors | actives 1.6% (n = 410,000) | AID 624417; also: nearly all actives have a fitted effect of over 55% in size
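qHTS in 1536-well format: reporter HEK293 cells expressing constitutive GLP-1R activity in DMEM + 10% Nu serum, 24 hr with compounds at 37 deg C, luminescence read after 12 min with detection reagent.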
TGFb inhibitor: TGF-b pathway inhibition. HepG2 CAGA-GFP TGF-b/SMAD3 reporter, GFP fluorescence, 18 h; TGF-beta stimulated, 500 pg/mL final. Potency, µM (titrated, usually from 46.1 µM), hits mostly inhibitors. actives 1.2% (n = 410,000). AID 588855; also: nearly all actives have a fitted effect of over 65% in size
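TGF-beta reporter screen: HEPG2 CAGA-GFP, 1% FBS, 500 pg/mL TGF-beta final, 18 h; per-cell GFP summed per well; curves fitted and categorized by class.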
ATXN viability: reduces viability in counter-screen for ATXN expression inhibitors. S2 cells (HEK-293 line with an ATXN2-luciferase reporter) viability, CellTiter-Fluor protease fluorescence, 24 h. Potency, µM (doses to about 56.7 µM), actives largely listed as cytotoxic. actives 0.49% (n = 400,000). AID 651635; also: nearly all actives have a fitted effect of over 40% in size
A number is an active result. Calls follow the shape of the dose curve; as a rule, active = well fitted curve in the direction sought with a large enough effect; inconclusive = small, poorly fitted or top-dose-only effect, or another doubt; inactive = no such curve, though single readings can be large; an effect the other way counts as inactive or inconclusive.

For O=c1c(-c2cc3ccccc3[nH]2)nc2ccccc2n1C(CCc1ccccc1)c1nc2ccccc2[nH]1 (stereo not drawn) the results were GLP-1R inv ag 3.2µM.
N#C/C(C(=O)Nc1ccc(Cl)cc1)=C(/S)Nc1ccccc1 was read as ATXN2 expr inh inactive, GLP-1R agonist inactive, HepG2 viability 11µM, GLP-1R inv ag inconclusive, TGFb inhibitor 11µM and ATXN viability inactive.
COc1ccc(C(=O)/C=C/C(=O)N(CC(=O)NC2CCCCC2)CC2CCCO2)c(O)c1 (stereo not drawn) was read as ATXN2 expr inh 3.8µM, GLP-1R agonist inactive, HepG2 viability 13µM, GLP-1R inv ag inactive, TGFb inhibitor inconclusive and ATXN viability 4µM.
Screening CCOC(=O)c1c(C)oc2cc(Cl)c(O)c(CN(C)C)c12 returned ATXN2 expr inh inactive, GLP-1R agonist inactive, HepG2 viability inactive, GLP-1R inv ag inactive, TGFb inhibitor inactive and ATXN viability inactive.
`O=C(c1ccc2c(c1)OCCO2)N(Cc1cccnc1)c1nc2c(Cl)cccc2s1` gave HepG2 viability inactive, GLP-1R inv ag inconclusive and TGFb inhibitor inconclusive.
`CN(CCOc1ccccc1)CC(=O)Nc1ccc([N+](=O)[O-])cc1Cl` gave ATXN2 expr inh inactive, GLP-1R agonist inactive, HepG2 viability inactive, GLP-1R inv ag inactive, TGFb inhibitor 11.2µM and ATXN viability inactive.
`CC(=O)Nc1ccc(NC(=O)c2ccc(S(=O)(=O)N(C)c3ccccc3)cc2)cc1` gave GLP-1R agonist inactive, HepG2 viability inactive, GLP-1R inv ag inconclusive, TGFb inhibitor inactive and ATXN viability inconclusive.
CC1=C(C(=O)Nc2ccc(Cl)cc2)C(c2ccccc2C)n2ncc(C(=O)Nc3ccc(C)cc3)c2N1 (stereo not drawn) was read as ATXN2 expr inh inactive, HepG2 viability inactive, GLP-1R inv ag 2.8µM, TGFb inhibitor inconclusive and ATXN viability inactive.
`Cc1c(C(=O)NCc2cccc(F)c2)sc2ncnc(NCC3CCCO3)c12` (stereo not drawn) gave ATXN viability inactive.
CN1CCN(C2=Cc3ccc(Cl)cc3Sc3ccc(F)cc32)CC1 was read as ATXN2 expr inh inconclusive, GLP-1R agonist inactive, HepG2 viability inactive, GLP-1R inv ag inconclusive, TGFb inhibitor inconclusive and ATXN viability inactive.
Screening O=C(Nc1ccc(Nc2ccccc2)cc1)c1cc([N+](=O)[O-])ccc1Cl returned GLP-1R agonist inactive, HepG2 viability inactive, GLP-1R inv ag 3.16µM, TGFb inhibitor inactive and ATXN viability inactive.
For Cc1nc(NC2=NCN(CCCN3CCOCC3)CN2)nc2c(C)cccc12 the results were ATXN2 expr inh inconclusive, GLP-1R agonist inactive, HepG2 viability inactive, GLP-1R inv ag inconclusive, TGFb inhibitor 16µM and ATXN viability inconclusive.
For CCCC(=O)c1cc(O)c(O)cc1O the results were ATXN2 expr inh inactive, GLP-1R agonist inactive and ATXN viability inconclusive.
CCOc1cc(/C=C2/C(=O)ON=C2C)ccc1O was read as ATXN2 expr inh inactive, GLP-1R agonist inactive, HepG2 viability inactive, GLP-1R inv ag inactive, TGFb inhibitor inactive and ATXN viability inactive.
For O=C(O)C1=CO[C@@H](O[C@@H]2O[C@H](CO)[C@H](O)[C@H](O)[C@H]2O)[C@@H]2C(CO)=CC[C@H]12 the results were ATXN2 expr inh inactive.
COc1ccc(-c2cc(C)no2)cc1S(=O)(=O)N1CCCN(Cc2ccccc2Cl)C1 was read as ATXN2 expr inh inactive, GLP-1R agonist inactive, HepG2 viability inactive, GLP-1R inv ag 8.91µM, TGFb inhibitor inactive and ATXN viability inactive.
Screening Cc1[nH]nc2ccc(-c3cncc(OC[C@@H](N)Cc4ccccc4)c3)cc12 returned ATXN2 expr inh 3.06µM.
